# Bioassay records deposited in PubChem BioAssay by National Center for Advancing Translational Sciences (NCATS).
# DT40 TDP1 CPT: qHTS for Inhibitors of human tyrosyl-DNA phosphodiesterase 1 (TDP1): qHTS in cells in presence of CPT | chicken DT40 Tdp1-/-;hTDP1 cells + 20 nM CPT, ATP luminescence, 48 h | Potency, µM (top dose mostly 46.2 µM), without a hit: top-dose activity change, negative = growth inhibition, most hits filed as inhibitors | hit rate 12% among 420,000 | AID 686979, 2013; also: nearly all actives have a fitted effect of over 55% in size
#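 Chicken DT40 Tdp1-/- cells complemented with human TDP1, 400 cells/well, exposed to compounds plus 20 nM camptothecin for at least 48 h at 37 C; viability read as ATP content by CellTiter-Glo luminescence.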
# HT1080-NT tox: qHTS for induction of synthetic lethality in tumor cells producing 2HG: qHTS for the HT-1080-NT fibrosarcoma cell line | HT-1080-NT fibrosarcoma viability, CellTiter-Glo ATP luminescence, 48 h | Potency, µM (highest dose often 46.1 µM), for the others: top-dose activity, negative = less viability, most hits filed as cytotoxic | hit rate 1.6% among 360,000 | AID 686970, 2013;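 also: NT is the 2HG producing partner of a matched IDH1 knockdown line; 0% = DMSO-treated cells and -100% = media-only wells without cells; nearly all actives have a fitted effect of over 55% in size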
#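 Viability of the 2HG-overproducing fibrosarcoma line after 48 hours of compound exposure at 37 degrees C was determined by luminescence with CellTiter-Glo, and concentration-effect curves were then fitted and categorized.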
# HT1080 IDH1KD tx: qHTS for induction of synthetic lethality in tumor cells producing 2HG: qHTS for the HT-1080-IDH1KD cell line. HT-1080 IDH1 knockdown viability, ATP luminescence, 48 h. Potency, µM (series often up to 46.1 µM), for inactives: at the top dose activity, negative = toxicity, usual class: cytotoxic. hit rate 2% among 360,000. AID 686971, 2013;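 also: 0% = DMSO wells and -100% = cell-free medium wells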
#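 In this qHTS, HT-1080 cells depleted of IDH1 are exposed for 48 h at 37 °C to compound titrations. Toxicity is scored from CellTiter-Glo luminescence, with DMSO as full viability and medium alone as none.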
# TDP1 cell noCPT: qHTS for Inhibitors of human tyrosyl-DNA phosphodiesterase 1 (TDP1): qHTS in cells in absence of CPT | AID 686978, 2013 | DT40 Tdp1-/- hTDP1 cells, no CPT, ATP luminescence, 48 h | hit rate 15% among 420,000 | Potency, µM (highest dose often 46.2 µM), for the others: top-dose activity change, negative = growth inhibition, usual class: inhibitors; also: nearly all actives have a fitted effect of over 55% in size
#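 Camptothecin absent (DMSO only). Human TDP1-complemented DT40 knockout cells, 400 cells/well, 37 °C for minimum 48 hr; ATP measured via CellTiter-Glo, 30 min dark incubation, luminescence.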
# KB-V1 cytotox: qHTS assay for MDR1-selective chemotherapeutics: Primary screen using the drug-selected MDR subline cells KB-V1; KB-V1 MDR cells viability, CellTiter-Glo, 72 h; Potency, µM (titrated, usually from 46.1 µM), usual class: cytotoxic; hit rate 3.4% among 400,000; also: nearly all actives have a fitted effect of over 60% in size
#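 KB-V1 cells (P-gp-expressing MDR subline of KB-3-1) in phenol-red-free DMEM with 10% FBS were exposed to library compounds over a concentration series for 72 h at 37 degrees C. Viability read by CellTiter-Glo luminescence; concentration-effect curves fitted after normalization.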
# KB-3-1 cytotox: qHTS assay for MDR1-selective chemotherapeutics: Primary screen using the parental adenocarcinoma cell KB-3-1. KB-3-1 viability, CellTiter-Glo ATP luminescence, 72 h. Potency, µM (highest dose often 46.1 µM), actives largely listed as cytotoxic. hit rate 1.4% among 400,000; also: nearly all actives have a fitted effect of over 60% in size
#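 Multi-concentration cytotoxicity screen in KB-3-1 cells grown in DMEM lacking phenol red with 10% FBS. After 72 h at 37 °C with compound, ATP-dependent luminescence was recorded.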
# Active calls of the source: *; i = inactive; ? = inconclusive; nt = not tested or not shown; ! = not active in a repeat; [ ] = remark or other dose. The list is not random: actives were taken first. Their share in the collection is about 19%. Calls follow the shape of the dose curve; as a rule, active = well fitted curve in the direction sought with a large enough effect; inconclusive = small, poorly fitted or top-dose-only effect, or another doubt; inactive = no such curve, though single readings can be large; an effect the other way counts as inactive or inconclusive. Unless noted, % is scaled to controls: 0 for no effect and ±100 for the full control effect; potency is read from the fitted curve at half-maximal effect.
SMILES,DT40 TDP1 CPT,HT1080-NT tox,HT1080 IDH1KD tx,TDP1 cell noCPT,KB-V1 cytotox,KB-3-1 cytotox
O=C(O)c1ccc(NC(=O)C2(c3ccccc3)CCOCC2)cc1,-26%,16%,19%,1%,i,i
O=c1c2c(nc3c(-c4cccc(Br)c4)c[nH]n13)CCCC2,16µM*,-10%,-13%,-103%,i,i
O=C(NCc1cccnc1)c1cc(-c2cccs2)on1,13µM*,-15%,-11%,?,i,i
Cc1nc2ccc(S(=O)(=O)NCC(=O)Nc3ccc(F)cc3F)cc2s1,17%,nt,nt,-11%,nt,nt
O=C(Nc1ccc2c(c1)OCCO2)C1CCCN(S(=O)(=O)c2cccs2)C1 (stereo unspecified),13µM*,-11%,-13%,?,i,i
CCCCCNC(=O)C(c1ccc(C#N)cc1)n1c(=O)c(-c2ccco2)nc2ccccc21 (stereo unspecified),?,-10%,-8%,?,i,i
CC1CCN(c2ncnc3ccccc23)CC1,13µM*,-12%,-14%,23µM*,i,i
O=C(c1cccc(S(=O)(=O)NCc2ccccc2)c1)N1CCCC1,4%,13%,15%,11%,i,i
NC(COCc1ccccc1)c1csc(Nc2nccc(C(F)(F)F)n2)n1 (stereo unspecified),?,-7%,-4%,?,?,i
C[C@@H](NC(=O)c1nc[nH]c1C(=O)N[C@@H](Cc1ccccc1)C(=O)OCc1ccccc1)c1ccccc1,?,-10%,0%,18µM*,i,i
CCCCSc1nc(N)nc2c1ncn2C1OC(CO)C(O)C1O (stereo unspecified),?,-5%,-10%,-28%,i,i
C=CCn1c(SCC(=O)NCC(c2ccccc2)N(C)C)nnc1C1CCCCC1 (stereo unspecified),0%,0%,0%,-25%,i,i
Clc1ccc2nc(-c3ccccc3)c(CN3CCOCC3)n2c1,?,9%,2%,?,?,i
COc1c(C)cc(S(=O)(=O)N2CCCC2)c(C)c1C,-22%,2%,-2%,?,23µM*,i
CCOc1ccc(NC(=O)CN2C(=O)NC(C)(c3ccc(OC(F)F)cc3)C2=O)cc1 (stereo unspecified),18µM*,?,18µM*,23µM*,i,?
CCc1nc2n[nH]c(N)c2c2c1CCCC2,-1%,-1%,-3%,-12%,i,i
CC1(C(=O)Nc2ccc3c(c2)OCO3)CCN1C(=O)Cc1cccs1 (stereo unspecified),?,-5%,-2%,?,i,i
COc1ccccc1/C=C(/C(=O)OCC(=O)Nc1ccccc1C(C)C)c1ccccc1,?,-26%,-13%,21µM*,i,i
CCOc1ccccc1NC(=O)NCc1ccc2c(c1)OCO2,-5%,-4%,14%,7%,i,i
C=CCNC(=O)CSc1nnc(-c2ccc(S(=O)(=O)N3CCCC3)cc2)n1C,-1%,11%,16%,1%,i,i
O=C(c1ccccc1)N1CCC(c2nc(-c3ccc(S(=O)(=O)NCC4CCCO4)cc3)no2)CC1 (stereo unspecified),10µM*,?,-3%,10µM*,9.2µM*,8.2µM*
O=C(NC1CCSc2ccccc21)c1ccc(C(F)(F)F)cc1 (stereo unspecified),18%,-9%,-20%,-12%,i,i
Cc1ccccc1C(=O)NNC(=O)CSc1nnc(-c2ccncc2)n1-c1ccccc1,-2%,12%,7%,14%,i,i
Cc1c(C)n(Cc2ccccc2)c2ccc(C(=O)OCCN(C)C)cc12,?,?,?,12µM*,i,i
O=C(Nc1ccccc1)N1CCc2scc[n+]2-c2ccccc21,5.8µM*,-2%,2%,12µM*,i,i
SMILES,DT40 TDP1 CPT,HT1080-NT tox,HT1080 IDH1KD tx,TDP1 cell noCPT,KB-V1 cytotox,KB-3-1 cytotox
CC(C)COCC(CN(Cc1ccccc1)c1ccccc1)N1CCCC1 (stereo unspecified),10µM*!,16µM*,16µM*,26µM*,18µM*,i
Oc1cc2cc(-c3csc(-c4ccc(F)cc4)n3)cc3c2n1CCC3,?,nt,nt,20µM*,i,?
CCN(CC)S(=O)(=O)c1cccc(C(=O)NC2CCCCC2)c1,-9%,-13%,?,?,18µM*,i
COc1cc2[nH]c(=O)n(CCCCCC(=O)N3CCN(c4ccc(Cl)cc4)CC3)c(=O)c2cc1OC,?,nt,nt,7.3µM*,i,i
O=[n+]1c2c(n([O-])c3ccccc31)CCCC2,-27%,-5%[9.24 µM],1%,-8%,?,i
Cc1cc(NC(=O)CSc2nc3c([nH]c4ccccc43)c(=O)n2-c2cccc(Cl)c2)no1,?,nt,nt,?,i,i
CC(C)Cn1cc(NC(=O)NCc2ccccc2)c2ccccc2c1=O,?,nt,nt,?,i,i
COc1ccc(-c2cc3ccccc3oc2=O)cc1NC(=O)c1cccnc1,?,-1%,-2%,?,i,i
O=C(Nc1ccc2c(c1)OCCO2)c1cccc(S(=O)(=O)N2CCOCC2)c1,-26%,8%,0%,-1%,21µM*,i
CC1(C)c2[nH]c3ccccc3c2C[C@@H]2C(=O)N(c3ccc(F)cc3F)C(=O)N21,nt,nt,nt,nt,i,i
CCCCC(=O)NNC(=S)NC(=O)c1cccc([N+](=O)[O-])c1,23µM*,-21%,?,?,i,?
COCCNCCCOc1ccc(Cl)cc1Br,?,?,?,16µM*,i,i
